This is an account of results in PubChem BioAssay (NCI).

Holding throughout (experiment): NCI-60 one-dose screen, 48 h (100 = growth as untreated, 0 = no growth, -100 = all killed)
Test [1] concerns SK-MEL-2 melanoma. The note with it: 10 µM unless noted.
Test [2] concerns EKVX NSCLC. As to conditions: 10 µM unless noted.
The test system of test [3] is SN12C renal. As to conditions: 10 µM unless noted.
Test [4] deals with UO-31 renal. As to conditions: 10 µM unless noted.
Test [5] relates to TK-10 renal. The note with it: 10 µM unless noted.
For test [6], the system named is ACHN renal. As to conditions: 10 µM unless noted.
The test system of test [7] is CAKI-1 renal. As to conditions: 10 µM unless noted.
Test [8] concerns A498 renal. As to conditions: 10 µM unless noted.
In test [9] the test system is CCRF-CEM leukemia. As to conditions: 10 µM unless noted.
In test [10] the test system is MOLT-4 leukemia. The note with it: 10 µM unless noted.
For test [11], the system named is SR leukemia. As to conditions: 10 µM unless noted.
In test [12] the test system is RPMI-8226 leukemia. The note with it: 10 µM unless noted.
Test [13] deals with OVCAR-8 ovarian. As to conditions: 10 µM unless noted.
Test [14] deals with OVCAR-5 ovarian. As to conditions: 10 µM unless noted.
In test [15] the test system is OVCAR-4 ovarian. The note with it: 10 µM unless noted.
In test [16] the test system is SK-OV-3 ovarian. As to conditions: 10 µM unless noted.
For test [17], the system named is IGROV1 ovarian. The note with it: 10 µM unless noted.
Test [18] has as its system OVCAR-3 ovarian. As to conditions: 10 µM unless noted.
Test [19] relates to NCI/ADR-RES ovarian. As to conditions: 10 µM unless noted.
The subject of test [20] is HS 578T breast. As to conditions: 10 µM.

Molecules are shown by their SMILES. This is part of a sample that, as a whole, favours compounds with a hit. Of some 83,000 tested, about 20% had one in any assay.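 Interpretation: 100, growth as untreated; towards 0, rising growth inhibition; 0, no net growth; 0 to -100, cell death. Compounds scoring below 10 were considered active.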 Values without a mark were called inactive. Calls of active or inactive are those of the source.

Consider `COc1ccc2c(c1)CCCC21C(=O)Nc2c(Cl)cccc21` (centres undefined), for which the growth in test [1] was 43%; in test [2] it was 91%; in test [3] it was 82.6%; in test [4], 82.8%; in test [5] it was 95.4%; in test [6], 85.1%. Moreover, the growth is 54.9% in test [7]; 79.6% in [8]; 60.9% in [9]; 52.1% in test [10]; 29.6% in test [11]; 82.9% in test [12]. In addition, the growth is 84.6% in test [13]; 92.9% in test [14]; 96.1% in test [15]; 71.9% in [16]; 88.5% in test [17]; 76.3% in [18]. Besides, the growth in [19] is 18.3%.

Consider `COc1cc(C2Nc3ccccc3S2)cc(CN2CCOCC2)c1O` (centres undefined), for which the growth was 64.4% in test [1]; 102% in [2]; 91.9% in test [3]; 45.6% in [4]; 84.7% in [5]; 88.3% in test [6]. Besides, the growth in test [7] is 74%; in test [8], 73.3%; in test [9], 80.1%; in test [10] it was 25.3%; in test [11], 49%; in test [12] it was 81.1%. For the same compound, the growth in [13] is 88.9%; in test [14], 122%; in test [15], 87.5%; in test [16], 83.3%; in [18] it was 52%; in [20], 72.2%. For the same compound, the growth in test [19] is 34.2%.

In the case of `COc1ccc(/C(=C\c2cc(OC)c(OC)c(OC)c2)C(=O)Nc2nc3ccc(Cl)cc3s2)cc1`, the growth is 94.8% in [1]; 80.5% in [2]; 96.9% in test [3]; 76.4% in test [4]; 92.4% in test [5]; 103% in test [6]. Moreover, the growth in test [7] was 83.2%; in [8], 97.4%; in [9] it was 85%; in [10] it was 64.4%; in [11], 76.4%; in test [12] it was 80.8%. The growth was 94.1% in [13]; 97.2% in test [14]; 104% in test [15]; 98.4% in [16]; 106% in [17]; 100% in test [20]. Besides, the growth in test [19] was 92%.

With `Nc1ccc(C(OC(=O)c2cc3ccccc3c(Cc3c(O)c(C(=O)OC(c4ccc(N)cc4)(c4ccc(N)cc4)c4ccc(N)cc4)cc4ccccc34)c2O)(c2ccc(N)cc2)c2ccc(N)cc2)cc1`, the growth was -17.2% (active) in test [1]; -5.75% (active) in [2]; -2.33% (active) in test [3]; 29% in [4]; 44.6% in test [5]; 47.5% in test [6]. Besides, the growth in test [7] is 11.3%; in test [8], -3.31% (active); in test [9] it was 21.6%; in test [10], 21%; in [11], 13.1%; in test [12], 2.08% (active). For the same compound, the growth was 13.5% in test [13]; 38.8% in test [14]; 15.7% in test [16]; 47.4% in [17]; -14.3% (active) in test [18]; -18.4% (active) in test [20]. Also, in test [19], the growth was 57.1%.

Regarding `OC(c1cc2c(Cl)cc(Cl)cc2c2cc(C(F)(F)F)ccc12)C1CCCCN1` (centres undefined), the growth in test [1] was -65.3% (active); in test [2], -51.8% (active); in test [3], -79.1% (active); in test [4] it was -87.6% (active); in test [5] it was -87.7% (active); in test [6] it was -78.6% (active). Further, the growth in [7] is -62.5% (active); in test [8], 0.166% (active); in test [9] it was -54.7% (active); in test [10], -62.6% (active); in test [11], -63.5% (active); in test [12], -44.8% (active). In addition, the growth in [13] was -61% (active); in [14], -78.5% (active); in test [16] it was -18.3% (active); in [17] it was -67.9% (active); in [18] it was -86% (active); in [20], -56.1% (active). For the same compound, the growth in test [19] was -60.4% (active).

For `CN1CCN(Cc2ccc(NC(=O)c3cncc(C#Cc4cnc5cccnn45)c3)cc2C(F)(F)F)CC1`, the growth in test [1] was -58.6% (active); in test [2] it was -39.1% (active); in test [3], 3.05% (active); in test [4] it was 0.419% (active); in test [5] it was -4.27% (active); in test [6], 5.04% (active). The growth was 5.93% (active) in test [7]; -33.1% (active) in test [8]; 5.9% (active) in [9]; -1.76% (active) in test [10]; 5.44% (active) in [11]; -20.1% (active) in test [12]. The growth in test [13] was 5.17% (active); in test [14], 12.7%; in [15] it was -21.7% (active); in [16], 7.64% (active); in [17] it was 5.12% (active); in test [20] it was -17.3% (active). For the same compound, in [19], the growth was 18.3%.
